SF-1 inh – inhibitors of human nuclear receptor SF-1. Q13285. CHO-K1 Gal4-SF-1 LBD luciferase reporter. inhibition, % at 10 µM. actives 0.55% (n = 65,000). AID 525;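 active = inhibition above the mean inhibition of all tested compounds plus 3 SD, cut at about 48% in these data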;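 note: 0% = SF-1 transfected cells with DMSO and 100% = mock-transfected cells lacking SF-1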
Target sequence (Q13285 whole entry, looked up, the tested form may be a part): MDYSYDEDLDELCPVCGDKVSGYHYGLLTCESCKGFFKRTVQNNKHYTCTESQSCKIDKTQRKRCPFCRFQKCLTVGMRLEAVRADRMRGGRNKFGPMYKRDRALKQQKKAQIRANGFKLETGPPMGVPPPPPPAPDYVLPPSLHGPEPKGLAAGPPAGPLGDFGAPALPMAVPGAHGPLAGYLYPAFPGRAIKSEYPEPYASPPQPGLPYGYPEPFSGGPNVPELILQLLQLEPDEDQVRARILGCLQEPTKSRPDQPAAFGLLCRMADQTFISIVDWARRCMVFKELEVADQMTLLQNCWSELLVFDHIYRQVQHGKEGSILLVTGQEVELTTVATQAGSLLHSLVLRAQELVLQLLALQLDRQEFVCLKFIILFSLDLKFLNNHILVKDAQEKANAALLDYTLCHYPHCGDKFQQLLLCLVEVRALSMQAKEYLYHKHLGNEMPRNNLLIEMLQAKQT
Active calls of the source: *. This excerpt belongs to a sample that is enriched for hits.

SMILES	SF-1 inh
COC(=O)c1sccc1NC(=O)CN1CCN(c2ccc(F)cc2)CC1	-9.1
CCc1ccccc1NC(=O)CSc1nnc([C@@H]2CCCN2C(=O)OC(C)(C)C)o1	9.6
CCOC(=O)c1oc2ccc(S(=O)(=O)Nc3ccc4c(c3)n(C)c(=O)n4C)cc2c1C	57.2*
Cc1cnc(NC(=O)CSc2nnc(-c3ccccc3)o2)s1	-87.9
CCCCCn1c(SCCOCC)nc2c1c(=O)[nH]c(=O)n2C	22.8
COc1ccc(N=CC2=C(O)CC(C)(C)CC2=O)cc1	-87.2
CCOC(=O)Cn1c(-c2ccccn2)nc2ccccc21	7.1
c1ccc(N2CCN(c3ncnc4sc5c(c34)CCC5)CC2)cc1	3.7
COc1ccc(Nc2nc(C)c3ccccc3n2)cc1	-98.7
Cc1csc2nc(CNS(=O)(=O)c3ccc(-c4ccccc4)cc3)cn12	3.2
O=C(O)c1oc2ccccc2c1CN1CCN(c2ccccc2)CC1	-14.0
CCSc1nc2c(cnn2-c2ccc(C)cc2)c(=O)[nH]1	-10.2
COc1ccc(OC)c(C(=O)CSc2nc3c(c(=O)n(C)c(=O)n3C)n2C(C)C)c1	8.9
CCOC(=O)C1=Nc2ccccc2C1=[N+]=[N-]	83.6*
Cc1nnc(Sc2nc3c(c(=O)[nH]c(=O)n3C)n2CCCc2ccccc2)s1	2.9
CCOC(=O)N1CCN(CC(=O)Nc2cc(OCC)ccc2OCC)CC1	1.9
CCSc1nnc(Nc2ccccc2)s1	-53.8
O=C(Cc1ccc(Cl)cc1)Nc1ccc(N2CCN(C(=O)c3ccco3)CC2)cc1	9.5
CCOC(=O)c1cccc(NC(=O)Cn2cc3c(n2)CCC(C)C3)c1 (stereo not given)	13.2
COc1cc(NC(=O)C2CC2)c(C(=O)O)cc1OC	-2.7
Fc1ccc2[nH]c3c(N4CCN(c5ccccc5)CC4)ncnc3c2c1	59.6*
O=C(Nc1ccc2sccc2c1)c1ccc(Cl)s1	-59.7
CC1(c2ccccc2)NC(=O)N(CCN2C(=O)c3ccccc3C2=O)C1=O (stereo not given)	-3.4
Cc1ccc(S(=O)(=O)N(CC(=O)NCc2ccncc2)C2CCCCC2)cc1	-8.9
Cc1nc2ccc3nc(NC(=O)c4ccc(S(=O)(=O)N5CCOCC5)cc4)sc3c2s1	11.6
SMILES	SF-1 inh
CCCN(Cc1ccccc1)C(=O)Nc1ccc2c(c1)nnn2C	-32.9
COc1ccc(C)cc1NC(=O)NC1CCN(Cc2ccccc2)CC1	-1.2
CCOC(=O)c1ccc(NC(=O)N(CC)CC)cc1	-62.7
CC(=O)CC1OC(=O)C(Br)=C1NCc1ccccc1 (stereo not given)	78.7*
COc1cccc(N2CCN(c3ncnc4c3[nH]c3ccccc34)CC2C)c1 (stereo not given)	84.6*
CCOC(=O)C1CCCN(c2ncnc3c2cnn3-c2ccc(OC)cc2)C1 (stereo not given)	-58.0
Cc1nn2cc(-c3ccc(N)cc3)nc2s1	-88.5
CCc1ccc2oc(-c3cc(N)ccc3O)nc2c1	56.0*
Cc1ccc2c(c1)[nH]c1c(N3CCN(Cc4ccccc4)CC3)ncnc12	49.5*
O=C(NCC(c1cccnc1)N1CCN(c2ccc(F)cc2)CC1)c1ccc2c(c1)OCO2 (stereo not given)	16.7
Cc1cc(C)n(-c2ccc3cccc(NS(C)(=O)=O)c3n2)n1	78.7*
CCOc1ccc(-c2nnc(N)o2)cc1	3.1
CN(C1CCCCC1)S(=O)(=O)c1ccc(-n2cnnn2)cc1	26.3
COC(=O)c1[nH]c2ccccc2c1NC(=O)CN1CCN(c2cccc(Cl)c2)CC1	-20.0
c1c2c(cc3sc(N4CCOCC4)nc13)OCCO2	64.8*
CCc1ccc2oc(-c3cc(N)ccc3Cl)nc2c1	16.7
COc1cccc(-c2cc(C(=O)NCCN3CCOCC3)no2)c1	1.0
Cc1cccc(NC(=O)CSc2nnc(-c3cc(C)n(-c4ccccc4)c3C)o2)c1C	72.7*
O=c1[nH]c2cccnc2n1Cc1ccco1	-15.5
COc1ccc(Nc2ncc3c(n2)CC(c2ccc(OC)cc2)CC3=O)cc1 (stereo not given)	9.7
Nc1nc(CSc2ccccn2)nc(Nc2ccccc2)n1	-58.4
CC(=O)C1=C(O)C(=O)N(c2ccc(C(=O)O)cc2)C1c1ccccc1 (stereo not given)	12.0
COc1ccc(NC(=O)Nc2cccc(C)n2)cc1	-64.1
O=C(CCc1c[nH]c2ccccc12)NCC1CCCO1 (stereo not given)	-3.9
C=CCNC(=O)C(C#N)c1nc2ccccc2nc1N1CCN(Cc2ccccc2)CC1 (stereo not given)	-6.4
SMILES	SF-1 inh
CC1(C)Oc2ccc3ccc(=O)oc3c2-c2cn[nH]c21	-32.4
CNc1ccccc1-n1ccc(-c2ccccc2)n1	-18.2
COc1nc(Nc2nc3ccccc3c(=O)[nH]2)nc2ccc(C)cc12	76.3*
COc1cccc(-n2nc(C(=O)O)c3ccccc3c2=O)c1	-8.0
Fc1ccc(Nc2nc(N3CCOCC3)c3ccccc3n2)cc1	19.2
O=C(Nc1nc(-c2ccccn2)cs1)c1ccc(Cl)s1	94.8*
Cc1ccc(-c2nc(-c3ccccc3)no2)c(Cl)c1	69.6*
CN(C)C(=O)CCc1nc(-c2ccc(C(C)(C)C)cc2)no1	83.3*
c1ccc2nc(-c3nc4ccccc4o3)ccc2c1	63.8*
O=C(N(c1ccccc1)c1ccccc1)n1ccnc1	9.9
Cc1noc(NS(=O)(=O)c2ccc(NC(=O)c3ccc(Br)o3)cc2)c1C	-3.1
CC(=O)c1cn(CC(=O)NCc2cccnc2)c2ccccc12	21.2
CCOC(=O)c1ccc(NS(=O)(=O)c2ccc3[nH]c(=O)[nH]c3c2)cc1	-6.1
CCc1ccc(-c2cn3nc(C)c(C)nc3n2)cc1	81.1*
CCc1c(C#N)c(N)nc(SCC(=O)OCc2ccccc2)c1C#N	-2.3
Cn1c(-c2ccc3c(c2)OCO3)cnc1NCc1ccccc1	-67.8
CCOC(=O)c1nnn(-c2nn3nnnc3c3ccccc23)c1C	0.2
CCc1ccc2oc(-c3cc(N)cc(C)c3O)nc2c1	-38.9
O=C1CCCC2=C1C(c1ccco1)Nc1ccc3ccccc3c12 (stereo not given)	4.4
CCN1CCN(CNC(=O)c2cnccn2)CC1	-1.2
CCn1c(SCC(=O)Nc2nc3c(s2)CCCC3)nc2c1c(=O)n(C)c(=O)n2C	10.6
Clc1ccc(-n2ncc3c(N4CCCCCC4)ncnc32)cc1	76.2*
COc1ccc2c(c1)CCc1c(C(=O)NC3CCCCC3)noc1-2	-54.1
CCCCS(=O)(=O)NC1=NCN(CCOC(=O)c2ccccc2)CN1	4.4
COc1ccc2sc(NC(C)=O)nc2c1	-49.5
SMILES	SF-1 inh
COc1ccc(CNC(=O)CCc2nc(-c3ccccc3F)no2)c(OC)c1	3.2
O=C(COc1ncnc2ccccc12)c1ccc2c(c1)OCCO2	-58.5
COc1ccc(CNC(=O)C2CC(=O)N(c3ccc(OCC(=O)N4C(C)CCCC4C)cc3)C2)cc1 (stereo not given)	15.0
O=C(CSc1n[nH]c(-c2ccncc2)n1)NC1CCS(=O)(=O)C1 (stereo not given)	10.5
COC(=O)c1ccc(Oc2cc(C)nc(SC)n2)cc1	-70.8
O=S(=O)(c1ccccc1)c1cccc(S(=O)(=O)N2CCCCC2)c1	0.0
Oc1ccc(N2CCN(c3ncnc4sc5c(c34)CCC5)CC2)cc1	49.9*
O=C(CCN1C(=O)C2CC=C(Cl)CC2C1=O)N1CCCCC1 (stereo not given)	-2.7
Cc1occc1-c1nnc(SCC(=O)NCc2ccco2)n1CC(C)C	-4.6
COc1ccc(-c2noc(CCCOc3ccccc3)n2)cc1OC	11.3
O=C(Nc1nc(-c2ccccn2)cs1)c1ccc(S(=O)(=O)N2CCCCC2)cc1	64.1*

Assay outcomes from PubChem.
